± gives the standard deviation. A value given as a limit tells only on which side of the number the result lay.

In this experiment the test system is EfPiwi piRISC loaded with L1MC piRNA (26 nt). The experiment in a line: pre-steady-state target cleavage rate (min^-1); auxiliary factor: 500 nM Ephydatia muelleri Gtsf1; guide: L1MC piRNA 5'p-UAACUAAAUACUAUGCAAGCUGUAGG; MIWI and MILI are mouse PIWI proteins and EfPiwi is from a freshwater sponge; tags in brackets are library labels; higher = faster piRNA-guided slicing of the target. On the procedure:
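Cleave-'n-Seq: a library of target RNAs (target site in constant flanks) at […] was incubated with 1 nM active freshwater sponge Ephydatia fluviatilis Piwi piRISC (synthetic 5'-monophosphorylated piRNA guide) with or without 500 nM EmGtsf1 at 33 °C for 1 min to 16 h. Uncleaved targets were sequenced and the pooled three trials fitted to a burst-and-steady-state model to give the pre-steady-state cleavage rate (min^-1). Sequence is the target site only. Fits with R² ≤ 0 are excluded.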
UCCUGGAUCAGAUUGCAUAGUAUUUAGUUA: the “pre-steady-state target cleavage rate” value is 0.0613 ± 0.011.
With UCCUGCUACUGCUUGGAUAGUAUUUAGUUA, the “pre-steady-state target cleavage rate” value is 0.0111 ± 0.0029.
Next, UCCUGGAUGACCUUGCAUAGUAUUUAGUUA: 0.0113 ± 0.0049; UCCUGGAUGUCGUAUGCAUAGUAUUUAGUUA: 0.00476 ± 0.0027; UCCUGGUACACGCUUGCAUAGUAUUUAGUUA: 0.00613 ± 0.0031.
As for UCCUGCUACAGCUUGCUUAGUAUAUAGUUA, the “pre-steady-state target cleavage rate” value came to 0.0125 ± 0.0047.
Regarding UCCUGGAUCACCUUGCAAAGUAUUUAGUUA, the “pre-steady-state target cleavage rate” value worked out at 0.00506 ± 0.0019.
Turning to UCCUGGAACCGCUUGCAUAGUAUUUAGUUA, the “pre-steady-state target cleavage rate” value worked out at 0.0172 ± 0.0054.
UCCUGCUACAGCUUGGAUAGUAUUUUGUUA: the “pre-steady-state target cleavage rate” value was 0.00556 ± 0.002.
Take UCCUGCUACCGCUUGCAUAGUAUUUAGUUA: the “pre-steady-state target cleavage rate” value is 0.0156 ± 0.005.
Next, UCCUGGUUGUGCUUGCAUAGUAUUUAGUAA: 0.00401 ± 0.0038; UCCUGGAUCAGCUUGCCUAGUAUUUAGUUA: 0.0512 ± 0.011; UCCUGGAUGAGCUUGCAUAGUAGUUUAGUUA: 0.00964 ± 0.0035.
As for UCCUGGAACAGGUUGGAUAGUAUUUAGUUA, the “pre-steady-state target cleavage rate” value turned out to be 0.00375 ± 0.0014.
With UCCUGGAUCAGGUAGCAUAGUAUUUAGUUA the figure was 0.00369 ± 0.0035.
UCCUGGAACAGCUUUGCAUAGUAUUUAGUUA: the “pre-steady-state target cleavage rate” value was 0.0309 ± 0.0082.
With UCCUGGAUGUCCUUAGCAUAGUAUUUAGUUA, the “pre-steady-state target cleavage rate” value was determined as 0.00479 ± 0.003.
Next, UCCUGCUACAGCUUGGCAUAGUAUUUAGUUA: 0.00928 ± 0.0031.
As to UCCUGCUAGAGCUUCCAUAGUAUUUAGUUA, the “pre-steady-state target cleavage rate” value came to 0.00239 ± 0.0017.
Take UCCUCCAACAGCUUGCAUAGUAAUUAGUUA: the “pre-steady-state target cleavage rate” value amounted to 0.0103 ± 0.0047.
With UCCUGGAACACCUUGCAUAGUAUUUUGUUA the figure was 0.00343 ± 0.0029.
In the case of UCCUGCUACAGCUUGCAUAGAUUUAGUUA, the “pre-steady-state target cleavage rate” value amounted to 0.00286 ± 0.0015.
With UCCUCGUACAGCUUGCAUACUAUUUAGUUA the figure was 0.0224 ± 0.0069; with UCCUGGUACAGCUUGCAUAGUAUAAAGUAA, 0.00243 ± 0.0022.
UCCUGGAUGUCGAACCAUUCAAUUUAGUUA: the “pre-steady-state target cleavage rate” value is under 0.0001.
Turning to UCCUCCUUCAGCUUGCAUAGUAUUUUCAAA, the “pre-steady-state target cleavage rate” value stood at 0.00259 ± 0.0024.
For UCCUGGAACAGCUAGCUUAGUAUUUAGUUA, the “pre-steady-state target cleavage rate” value is 0.00846 ± 0.0037.
For UCCUGCUACAGCUUGCAUAGUAUUAUGAAA, the “pre-steady-state target cleavage rate” value amounted to 0.00355 ± 0.0023.
UCCUGGAUGAGCUUGCAUCGUAUUUAGUUA: the “pre-steady-state target cleavage rate” value was 0.00975 ± 0.0029.
Next, UCCUCCUACAUGCUUGCAUAGUAUUUAGUUA: 0.00449 ± 0.0018; UCCUGGAACAGCAUGCAUACUAUUUAGUUA: 0.00762 ± 0.0026.
In the case of UCCUGGUACAGCUUGCAUAGUAUUUACAUA, the “pre-steady-state target cleavage rate” value amounted to 0.0038 ± 0.0029.
With UCCUGGAACAGCUUGCAUAGUAUUCAGUUA, the “pre-steady-state target cleavage rate” value worked out at 0.00333 ± 0.0018.
Consider UCCUGGUACAGCAUGCAUAGUAAUUAGUUA, for which the “pre-steady-state target cleavage rate” value was 0.00882 ± 0.0034.
Next, UCCUGGAUGUCCUUGCAUAGUAUUUAGUAUA: 0.00442 ± 0.0031; UCCUGGAUCAGCUUGCAUAGUAUUUAUUUA: 0.00293 ± 0.0028; UCCUGGUACAGCAUGCAUAGUAUAUAGUUA: 0.00569 ± 0.0031.
With UCCUGGAUCACGCUUGCAUAGUAUUUAGUUA, the “pre-steady-state target cleavage rate” value was 0.223 ± 0.05.
On to UCCUGCUACAGCUUCCAAAGUAUUUAGUUA, for which the “pre-steady-state target cleavage rate” value was found to be 0.00321 ± 0.0019.
With UCCUGGAUCAGCUUGCAUUGUAUUUAGUAA, the “pre-steady-state target cleavage rate” value came to 0.00441 ± 0.0018.

Values taken from the supplement of paper PMC10338343.
